This passage reports growth results from PubChem BioAssay (NCI).

Compounds without any hit were thinned out: in the full panel of roughly 83,000, 20% have a hit.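 How to read the values: 0–100, growth inhibition (40 = 60% inhibited); 0, no net growth; -100 to 0, cell death (-40 = 40% of starting cells died; -100 = all dead).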 A number with no mark means an inactive call. The source made the active and inactive calls. The calls were made as follows: active = growth percent below 10; inactive = the rest.

Among the test systems are NCI-H23 lung; NCI-H226 lung; NCI-H322M lung; HOP-62 NSCLC; NCI-H460 lung; HOP-92 NSCLC; NCI-H522 lung; A549/ATCC NSCLC; 786-0 renal; COLO 205 colon; DU-145 prostate; K-562 leukemia; MALME-3M melanoma; MDA-MB-231 breast; SF-268 CNS; SF-295 CNS; SF-539 CNS; UACC-257 melanoma; M14 melanoma; RXF 393 renal.
Common to all, as to assay: NCI-60 one-dose screen, 48 h (100 = growth as untreated, 0 = no growth, -100 = all killed)
Holding throughout (details): 10 µM unless noted

Consider `C[n+]1cc2cc3c(cc2c2ccccc21)OCO3`, for which the growth with NCI-H23 lung was 42.7%; in the assay on NCI-H226 lung, 55.3%; with NCI-H322M lung, 39%; with HOP-62 NSCLC, 33.7%; with NCI-H460 lung it was 59.2%; in the assay with HOP-92 NSCLC, 82%. The growth is 30.8% in the assay on NCI-H522 lung; 15.1% in the assay with A549/ATCC NSCLC; 51.4% with 786-0 renal; 75.6% in the assay on COLO 205 colon; 57.3% with DU-145 prostate; 49.1% with K-562 leukemia. For the same molecule, the growth in the assay on MALME-3M melanoma was -0.635% (active); in the assay with MDA-MB-231 breast, 90.1%; in the assay on SF-268 CNS, -0.333% (active); in the assay on SF-295 CNS, 9.18% (active); in the assay on SF-539 CNS it was 38.8%; with UACC-257 melanoma, 69.5%. In the assay with M14 melanoma, the growth was 81.4%.

In the case of `O=C(c1ccc(Cl)cc1)N1CCCCC1`, the growth in the assay with NCI-H23 lung was 95.6%; in the assay on NCI-H226 lung it was 95.4%; in the assay on NCI-H322M lung, 106%; with HOP-62 NSCLC it was 96.7%; with NCI-H460 lung it was 101%; with HOP-92 NSCLC, 97.4%. Further, the growth in the assay with NCI-H522 lung was 93.6%; in the assay on A549/ATCC NSCLC, 95.4%; in the assay with 786-0 renal, 102%; with COLO 205 colon, 104%; with DU-145 prostate, 115%; in the assay on K-562 leukemia it was 97.2%. For the same molecule, the growth in the assay on MALME-3M melanoma was 109%; in the assay on MDA-MB-231 breast, 94.4%; in the assay on SF-268 CNS it was 104%; with SF-295 CNS, 99.2%; in the assay with SF-539 CNS it was 98.5%; in the assay with UACC-257 melanoma it was 94%. Besides, the growth in the assay with M14 melanoma was 104%.

Consider `CCc1ccccc1C(=O)N(CC)CC`, for which the growth in the assay on NCI-H23 lung is 103%; in the assay with NCI-H226 lung it was 95.4%; in the assay with NCI-H322M lung it was 105%; in the assay with HOP-62 NSCLC, 103%; in the assay with NCI-H460 lung, 104%; in the assay on HOP-92 NSCLC it was 107%. Moreover, the growth in the assay on NCI-H522 lung is 105%; in the assay with A549/ATCC NSCLC, 97.1%; in the assay with 786-0 renal, 101%; with COLO 205 colon, 111%; in the assay on DU-145 prostate, 104%; in the assay on K-562 leukemia, 106%. Besides, the growth was 102% with MALME-3M melanoma; 100% with MDA-MB-231 breast; 97.5% with SF-268 CNS; 97.6% with SF-295 CNS; 94.9% in the assay on SF-539 CNS; 103% in the assay with UACC-257 melanoma. The growth in the assay on M14 melanoma is 103%.

Regarding `Cc1ccc(NC(=S)N2CCOCC2)cc1C`, the growth was 107% with NCI-H23 lung; 92.4% with NCI-H226 lung; 85.5% in the assay with NCI-H322M lung; 99.7% with HOP-62 NSCLC; 106% in the assay with NCI-H460 lung; 95% in the assay on HOP-92 NSCLC. Also, the growth was 84.2% with NCI-H522 lung; 96.8% in the assay on A549/ATCC NSCLC; 97% with 786-0 renal; 118% in the assay with COLO 205 colon; 109% with DU-145 prostate; 95.4% in the assay with K-562 leukemia. Moreover, the growth is 93.8% in the assay with MALME-3M melanoma; 99.9% in the assay on MDA-MB-231 breast; 110% in the assay on SF-268 CNS; 96.2% with SF-295 CNS; 103% in the assay with SF-539 CNS; 93.5% in the assay with UACC-257 melanoma. For the same molecule, the growth with M14 melanoma was 93.1%.

On to `COc1ccc2c(c1)Nc1ccccc1S2`, for which the growth in the assay on NCI-H23 lung is 104%; in the assay on NCI-H226 lung it was 108%; in the assay with NCI-H322M lung it was 101%; in the assay on HOP-62 NSCLC it was 105%; in the assay on NCI-H460 lung it was 109%; with HOP-92 NSCLC, 78.5%. Moreover, the growth was 98.9% with NCI-H522 lung; 104% in the assay with A549/ATCC NSCLC; 98.7% in the assay with 786-0 renal; 111% in the assay on COLO 205 colon; 116% in the assay with DU-145 prostate; 102% in the assay with K-562 leukemia. Further, the growth was 105% with MALME-3M melanoma; 109% with MDA-MB-231 breast; 115% in the assay on RXF 393 renal; 108% with SF-295 CNS; 103% with SF-539 CNS; 115% in the assay on UACC-257 melanoma. Moreover, the growth with M14 melanoma is 101%.

For `CC(C)(C)CC1(C)NC(=O)NC1=O` (stereo not given), the growth is 103% in the assay on NCI-H23 lung; 112% in the assay on NCI-H226 lung; 126% in the assay on NCI-H322M lung; 99.1% in the assay on HOP-62 NSCLC; 120% in the assay on NCI-H460 lung; 107% in the assay with HOP-92 NSCLC. Also, the growth with NCI-H522 lung is 150%; in the assay with A549/ATCC NSCLC, 120%; in the assay with 786-0 renal it was 98.7%; with COLO 205 colon, 135%; in the assay with DU-145 prostate it was 114%; in the assay with K-562 leukemia, 126%. Moreover, the growth in the assay on MALME-3M melanoma is 111%; with MDA-MB-231 breast, 118%; in the assay on SF-268 CNS, 119%; with SF-295 CNS, 108%; in the assay on SF-539 CNS, 109%; with UACC-257 melanoma it was 114%. The growth in the assay with M14 melanoma is 104%.

As for `O=[N+]([O-])c1c(Cl)ncnc1Cl`, the growth in the assay with NCI-H23 lung was 111%; with NCI-H226 lung, 100%; in the assay with NCI-H322M lung it was 125%; with HOP-62 NSCLC, 104%; with NCI-H460 lung, 93.2%; with HOP-92 NSCLC it was 85.7%. For the same molecule, the growth in the assay with NCI-H522 lung was 97.3%; in the assay on A549/ATCC NSCLC, 92.8%; in the assay on 786-0 renal, 109%; in the assay on COLO 205 colon, 113%; with DU-145 prostate it was 110%; in the assay with K-562 leukemia, 109%. Moreover, the growth with MALME-3M melanoma is 104%; in the assay with MDA-MB-231 breast, 120%; with RXF 393 renal, 108%; in the assay on SF-539 CNS it was 88.9%; in the assay on UACC-257 melanoma, 86%; in the assay on M14 melanoma, 118%.

`CCNc1ncnc2[nH]ncc12`: the growth with NCI-H23 lung is 114%; in the assay with NCI-H226 lung, 98.9%; in the assay on NCI-H322M lung it was 96.1%; in the assay on HOP-62 NSCLC, 103%; in the assay on NCI-H460 lung, 106%; in the assay on HOP-92 NSCLC it was 101%. Besides, the growth was 113% in the assay on NCI-H522 lung; 107% in the assay on A549/ATCC NSCLC; 105% with 786-0 renal; 114% in the assay on COLO 205 colon; 117% in the assay on DU-145 prostate; 119% with K-562 leukemia. Also, the growth was 72% with MALME-3M melanoma; 107% in the assay on MDA-MB-231 breast; 112% in the assay with SF-268 CNS; 112% in the assay on SF-295 CNS; 96.2% in the assay with SF-539 CNS; 89.2% with UACC-257 melanoma. Besides, in the assay on M14 melanoma, the growth is 107%.

Turning to `CN(C)c1ncnc2c1cnn2C`, the growth in the assay with NCI-H23 lung is 103%; in the assay on NCI-H226 lung it was 98.9%; in the assay on NCI-H322M lung, 102%; with HOP-62 NSCLC, 95.8%; in the assay with NCI-H460 lung it was 103%; in the assay with HOP-92 NSCLC, 89.2%. Moreover, the growth in the assay with NCI-H522 lung is 106%; in the assay on A549/ATCC NSCLC, 93.9%; with 786-0 renal, 99%; in the assay with COLO 205 colon it was 107%; in the assay on DU-145 prostate it was 104%; in the assay with K-562 leukemia it was 97%. In addition, the growth in the assay with MALME-3M melanoma was 103%; with MDA-MB-231 breast it was 109%; in the assay with SF-268 CNS it was 84.6%; in the assay with SF-295 CNS, 94.5%; in the assay on SF-539 CNS it was 94.2%; with UACC-257 melanoma, 84.2%. Moreover, in the assay on M14 melanoma, the growth was 103%.
